# Source: the supplement of paper PMC8699584
# Values joined by “and” are separate entries in the source; they are usually repeats but may differ in a detail not shown here. Identical values can stand only once. Counter-ions that a name gives are not always drawn. ± gives the standard deviation of the averaged measurements.
# Test system: Mv4-11
# Assay: cell viability relative to DMSO control (bortezomib = 0%); higher = less growth inhibition
# Conditions: 10 nM; 72 h
# Summary of the method: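 Viability was determined with CellTiter-Glo luminescence. Acute myeloid leukemia cells (1000 per well, 50 µL) were exposed for 72 h to 679 approved and investigational compounds at a single 10 nM dose in 384-well plates. Percentages came from per-plate linear regression, setting DMSO-treated wells to 100% and positive-control-treated wells to 0%.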
row,SMILES,cell viability
1,COc1ccc(CNC(=O)Nc2ncc([N+](=O)[O-])s2)cc1,114 ± 15%
2,O=C(O)c1cc(O)c2c(c1)[C@@H]([C@H]1c3cc(C(=O)O)cc(O)c3C(=O)c3c(O[C@@H]4O[C@H](CO)[C@@H](O)[C@H](O)[C@H]4O)cccc31)c1cccc(O[C@@H]3O[C@H](CO)[C@@H](O)[C@H](O)[C@H]3O)c1C2=O [Sennoside B],91.4 ± 16%
3,COc1cc(Nc2ncc(F)c(Nc3ccc4c(n3)NC(=O)C(C)(C)O4)n2)cc(OC)c1OC [R406 free base],105 ± 1.6%
4,Cc1cc2sc(NC(=O)Cc3ccccc3)nc2cc1Cl,119 ± 4.2%
5,O=c1cc(N2CCOCC2)oc2c(-c3cccc4c3sc3ccccc34)cccc12,108 ± 8.2%
6,COc1cc2ccc(=O)oc2cc1O [Scopoletin],109.9 ± 0.78%
7,O=C(NC[C@H](O)CO)c1ccncc1Nc1ccc(I)cc1F,103% and 92.3%
8,Cc1c(NC(=O)OC[C@@H]2COCCN2)cn2ncnc(Nc3ccc4c(cnn4Cc4cccc(F)c4)c3)c12,112 ± 11%
9,c1ccc(-c2[nH]ncc2-c2ccnc3ccccc23)nc1,111% and 113%
10,Nc1ccc(C(=O)Nc2cccc(-c3nc(N4CCOCC4)c4oc5ncccc5c4n3)c2)cn1,106% and 108%
11,COc1cc2ncnc(Nc3cccc(Cl)c3)c2cc1OC,108 ± 7.1%
12,COc1cc(N2CCOCC2)ccc1Nc1ncc(F)c(Nc2ccccc2NS(C)(=O)=O)n1,111 ± 4.2%
13,CS(=O)(=O)c1ccc(-c2nc(-c3ccc(F)cc3)c(-c3ccncc3)[nH]2)cc1,100.3 ± 0.91%
14,CC(C)(C)NS(=O)(=O)c1cncc(-c2cc(F)c3nc(N)nn3c2)c1,105 ± 1.1%
15,COc1cc2nccc(Oc3ccc(NC(=O)Nc4cc(C)on4)c(Cl)c3)c2cc1OC [Tivozanib (AV-951)],96.1 ± 11%
16,O=C(c1cccc(Cl)c1F)N1CCN(Cc2cccc(Nc3nccs3)n2)CC1,115 ± 9.6%
17,Cc1ccc(C(=O)N(CCCN)[C@@H](c2oc3cc(Cl)ccc3c(=O)c2Cc2ccccc2)C(C)C)cc1,-0.7 ± 5.9%
18,CNCc1ccc(-c2cc(-c3nc(-c4ccc(S(=O)(=O)C(C)C)cc4)cnc3N)on2)cc1,101 ± 18%
19,CC(C)c1ccc2c(c1)CC[C@@H]1[C@@](C)(CN)CCC[C@@]21C [Leelamine (hydrochloride)],96.46 ± 0.32%
20,c1ccc2c(-c3cnn4cc(-c5ccc(N6CCNCC6)cc5)cnc34)ccnc2c1,112 ± 6.1%
21,Nc1ncnc2c1c(I)cn2[C@@H]1O[C@H](CO)[C@@H](O)[C@H]1O [5-Iodotubercidin],87.1 ± 4.9%
22,N#CC(C#N)=C(N)/C(C#N)=C/c1cc(O)c(O)c(O)c1,94.3 ± 15%
23,CS(=O)(=O)CCNCc1ccc(-c2ccc3ncnc(Nc4ccc(OCc5cccc(F)c5)c(Cl)c4)c3c2)o1 [Lapatinib],103.5 ± 0.39%
24,Cn1cc(-c2ccc3ncc(Cc4ccc5ncccc5c4)n3n2)cn1,119 ± 16%
25,COc1cc(C(=O)N2CCC(N3CCN(C)CC3)CC2)ccc1Nc1ncc2c(n1)N(C)c1ccccc1C(=O)N2C,104 ± 5.1%
26,O=Nc1c(-c2c(O)[nH]c3ccccc23)[nH]c2ccccc12 [Indirubin-3'-monoxime],80.7 ± 4.5%
